Reference: PubChem BioAssay (NCI)
About 83,000 compounds went through this panel and 20% of them were active in at least one assay; those are over-represented in the sample as a whole.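 Growth was measured after 48 h exposure to one concentration of compound in 96-well plates. Values under 10 count as active.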 Active and inactive are the calls of the source.

What follows are compounds tested on HCT-15 colon (assay: NCI-60 one-dose screen, 48 h (100 = growth as untreated, 0 = no growth, -100 = all killed)). Details: 10 µM unless noted.

SMILES	growth
O=Cc1ccc([N+](=O)[O-])s1	48.7% (inactive)
CC(C)(C)n1cc(-c2ccnc(NCCCNS(=O)(=O)c3ccc(F)cc3)c2)c(-c2cccc(F)c2)n1	5.18% (active)
O=C1C(Cl)=C(Nc2ccc(O)cc2)C(=O)N1Cc1ccc(Cl)cc1	19.7% (inactive)
COc1cc(CNC(=O)CCCC/C=C/C(C)C)ccc1OCc1nnc(Nc2ccc([N+](=O)[O-])cc2)o1	81.2% (inactive)
O=C(N/N=C/c1ccc(F)cc1)c1ccc(C(F)(F)F)nc1Nc1cccc(C(F)(F)F)c1	0.43% (active)
C=C(C)[C@@H]1CC[C@]2(C(=O)NCCNCCN)CC[C@]3(C)[C@H](CC[C@@H]4[C@@]5(C)C/C(=C/c6ccncc6)C(=O)C(C)(C)[C@@H]5CC[C@]43C)[C@@H]12	91.4% (inactive)
O=C(COc1ccc(-c2nc3ccccc3[nH]2)cc1)N=Nc1c(O)[nH]c2ccc(Cl)cc12	93% (inactive)
C/C(=N/O)c1ccc(F)cc1	11.5% (inactive)
COc1ccc(C2=Nc3c/c(=C\c4c(O)[nH]c5ccc(Cl)cc45)ccc3=N2)cc1	22.5% (inactive)
CCOC(=O)c1cnc2ccccc2c1Cl	101% (inactive)
CCCc1cc(NC)nc(S(=O)(=O)CC)n1	104% (inactive)
COc1ccc(/C=C2\C(=O)N=C3N2NC(c2cc(Br)ccc2O)C=C(C)N3c2ccccc2)cc1 (stereo unspecified)	103% (inactive)
O=S(=O)(NCCNc1nccc(-c2c(-c3cccc(F)c3)nc3occn23)n1)c1ccc(Br)cc1	77.9% (inactive)
CCn1cc(C(=O)N/N=C/c2cccs2)c(=O)c2cc(F)c(N3CCNC(C)C3)c(F)c21 (stereo unspecified)	25% (inactive)
Cn1c(=O)c2[nH]c(N/N=C/c3ccccc3Br)nc2n(C)c1=O	100% (inactive)
CCCCCCNC(=O)Oc1ccc(/C(=C(/C)Cc2ccc(OC)cc2)c2ccc(OCCCN(C)C)cc2)cc1	-6.62% (active)
O=C(OCc1ccc2cccc(O)c2n1)N1CCN(C(=O)c2cc3cc(F)ccc3[nH]2)CC1	-36.4% (active)
CC(=O)[C@@H]1CCC=C2CC[C@]3(C)[C@@H](CC[C@@H]4[C@@]5(C)CCCNC(C)(C)[C@@H]5CC[C@]43C)[C@H]21	-89% (active)

SMILES	growth
O=c1oc2ccc([N+](=O)[O-])cc2cc1Br	100% (inactive)
S=C(Nc1ccc(-c2nc(N3CCOCC3)c3cccn3n2)cc1)Nc1cccnc1	18.4% (inactive)
O=C1/C(=C/c2ccc(-c3ccc(Br)cc3)o2)SC(=S)N1CCc1ccc(O)cc1	78.9% (inactive)
CCOC(=O)CSc1ncnc2c1c(-c1ccccc1)c(-c1ccccc1)n2-c1ccc(C)cc1	106% (inactive)
CCNc1cc(-c2cccc(OC(F)(F)F)c2)nc2ccc(N3CCCC3)cc12	4.85% (active)
CCCCNC(=O)Oc1ccc(/C(=C(/CC)Cc2ccccc2)c2ccc(OCCN3CCCCCC3)cc2)cc1	-29.9% (active)
COc1ccc(-c2nc3c(c(-c4ccccc4)nn3-c3ccccc3)c(-c3ccc(N4CCOCC4)cc3)c2C#N)cc1	91.4% (inactive)
COc1cc(-c2csc(NC(=O)c3cc(-n4cnc(C)c4)cc(C(F)(F)F)c3)n2)cc(OC)c1OC	39.5% (inactive)
COc1cc(CNS(=O)(=O)c2ccc(C)cc2)ccc1OCc1cn(-c2ccc(Br)cc2)nn1	103% (inactive)
Nc1ncnc2c1N=C(c1ccc3c(c1)OCO3)CC(c1ccc([N+](=O)[O-])cc1)N2 (stereo unspecified)	77% (inactive)
COc1ccc(-c2nc3c(c(-c4ccccc4)nn3-c3ccccc3)c(-c3ccc(N4CCN(C)CC4)cc3)c2C#N)cc1	56.2% (inactive)
CCOC(=O)C(=Cc1cccc(Cl)c1)C(=O)OCC	-51.1% (active)
O=C1NC(=O)c2c1c1c3ccccc3ccc1c1[nH]c3ccc(Br)cc3c21	13.4% (inactive)
CC1(c2ccccc2O)NN=C(/N=C/c2cccc([N+](=O)[O-])c2)N1C(Cc1c[nH]c2ccccc12)C(=O)O (stereo unspecified)	98.7% (inactive)
CCOP(=O)(OCC)c1nc(-c2ccccc2)oc1NCc1cccnc1	107% (inactive)
CCOC(=O)c1cn2ncnc(Oc3ccc(NC(=O)NC4CCCCC4)c(Cl)c3)c2c1C	69.4% (inactive)
COC(=O)c1cc(-c2ccccc2)[nH]c1N/N=C/c1c(Cl)cccc1Cl	15% (inactive)
COc1ccc(-c2nnc(-c3ccc4c(c3)nc(-c3ccncc3)n4C3CCCCC3)o2)cc1	53.6% (inactive)
